# Measured values from PubChem BioAssay AID1626 (SRMLSC, 2009).
# Among all 220,000 compounds or so, about 2,000 (0.91%) were called active. Inconclusive results (about 2%) are left out. Cut-off read from the data, not from the text of the source: inconclusive = inhibition above about 80% without an active follow-up result; inactive = below that; test concentration not stated here. Not all results are given here. Results with a measured potency or affinity are listed apart.
# Assay: M. tuberculosis H37Rv growth inhibitors, H37Rv strain (AID 1626);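 note: bacteria incubated seven days before Alamar blue readout; 0% = bacteria only wells and 100% = bacteria with antibiotic wells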
# Conditions: active compounds read high, concentration not given here
row,SMILES,inhibition
1,O=C(O)c1cccc(N2C(=O)/C(=C/c3ccc([N+](=O)[O-])cc3)C=C2c2ccccc2)c1,1.03% (inactive)
2,O=C1/C(=C/c2ccc([N+](=O)[O-])cc2)C=C(c2ccccc2)N1c1ccccc1,-2.05% (inactive)
3,COCCCNC(=O)c1ccc(CS(=O)(=O)c2ccc(Br)cc2)o1,-8.42% (inactive)
4,Cc1nc(CNC(=O)CC2C(=O)NCCN2Cc2cccc(Oc3ccccc3)c2)cs1 (centres undefined),-3.5% (inactive)
5,COc1cc2c(cc1OC)C(C)N(C(C)=O)CC2 (centres undefined),-6.23% (inactive)
6,COC(=O)c1sccc1NC(=O)c1sccc1C,0.49% (inactive)
7,Cc1cc(C)c(NC(=O)c2cn3c4c(c(N5CCN(C)CC5)c(F)cc4c2=O)OCC3C)c(C)c1 (centres undefined),9.11% (inactive)
8,CCCCOc1ccc(C(=O)Nc2ccc(N3CCN(C)CC3)cc2)cc1,16.1% (inactive)
9,COc1ccc(CCC(=O)Nc2cccc(Cl)c2)cc1,10.2% (inactive)
10,Cc1nc2c(C)cccc2cc1C(=O)N/N=C/c1ccc(C(=O)O)cc1,-1.57% (inactive)
11,Cc1ccc(NC(C)C(=O)N/N=C/c2ccc([N+](=O)[O-])s2)cc1 (centres undefined),75% (inactive)
12,COC(=O)c1cccc(NC(=O)/C=C/c2cccc([N+](=O)[O-])c2)c1,-2.96% (inactive)
13,Cc1ccc(NC(=O)/C=C/c2cccs2)c([N+](=O)[O-])c1,-6.44% (inactive)
14,O=C(/C=C/c1cccs1)Nc1ccc([N+](=O)[O-])cc1,4.49% (inactive)
15,Cc1cc(C)cc(NC(=O)/C=C/c2ccc([N+](=O)[O-])s2)c1,15.5% (inactive)
16,COC(=O)c1cccc(NC(=O)/C=C/c2ccc([N+](=O)[O-])cc2)c1,3.4% (inactive)
17,CCCC(c1nnnn1C(C)(C)C)N1CCN(Cc2ccccc2OC)CC1 (centres undefined),-3.31% (inactive)
18,CCOC(=O)c1[nH]c(C)c(C(=O)NCc2cccnc2)c1C,-1.85% (inactive)
19,O=C(NCc1ccccn1)c1ccc(Cl)c(S(=O)(=O)Nc2ccccc2C(=O)NCc2ccccn2)c1,-4.28% (inactive)
20,CCN1CCN(C(=O)c2cn(CCOC)c(=O)c3c2c2ccccc2n3C)CC1,2.91% (inactive)
21,O=C(CCC1CCCN(C(=O)c2ccsc2)C1)N1CCN(c2ccccn2)CC1 (centres undefined),-1.82% (inactive)
22,COc1cccc(OC)c1C(=O)NC(=S)Nc1ccc2c(c1)OCCO2,7.64% (inactive)
23,COC(=O)N/N=C/c1ccccc1,3.14% (inactive)
24,CC(C)(C)OC(=O)N1CCN(C(=O)Nc2ccc3c(c2)OCCO3)CC1,3.99% (inactive)

row,SMILES,inhibition
1,CC(=O)NC(CCS(C)(=O)=O)C(=O)Nc1cc(Cl)ccc1Cl (centres undefined),4.83% (inactive)
2,COc1ccccc1NC(=O)CN1C(=O)NC(CC(C)C)C1=O (centres undefined),-11.7% (inactive)
3,Cc1ccc(-n2[nH]c(C)c(C=Nc3ccc(S(=O)(=O)Nc4nccs4)cc3)c2=O)c(C)c1,45.6% (inactive)
4,CCc1nnc(NS(=O)(=O)c2ccc(N=Cc3c(C)[nH]n(-c4ccc(Cl)cc4)c3=O)cc2)s1,12.1% (inactive)
5,COc1ccc(NC(=O)CN(Cc2ccccc2)Cc2ccccc2)cc1S(N)(=O)=O,4.02% (inactive)
6,O=[N+]([O-])c1ccc(-c2nc(NCc3ccccc3)c3ccccc3n2)cc1,-2.12% (inactive)
7,Cc1ccc(Nc2nc(-c3ccncc3)nc3ccccc23)cc1,-4.95% (inactive)
8,CN(Cc1ccccc1)c1nc(-c2ccc([N+](=O)[O-])cc2)nc2ccccc12,0.45% (inactive)
9,Cc1ccc(-c2nc(Cl)nc3ccccc23)cc1,-2.37% (inactive)
10,CC1(C(=O)N2CCN(c3ccccc3)CC2)CC1(Cl)Cl (centres undefined),0.45% (inactive)
11,COCCCNC(=O)CSc1nc2sc(C(=O)OC)c(C)c2c(=O)n1N,7.98% (inactive)
12,CN(C)C(=O)Cn1c(SCC(=O)N2CCCc3ccccc32)nc2ccccc21,-5.91% (inactive)
13,Cc1ccc(OCc2nc3c4c(ncn3n2)-c2ccccc2CC42CCCC2)cc1,-1.61% (inactive)
14,COc1ccc2c(c1)CCC/C2=N/OC(=O)c1ccccc1OC,10.5% (inactive)
15,CCCSc1nc2c(=O)[nH][nH]c(=O)c2n1Cc1ccccc1,-2.99% (inactive)
16,CCOC(=O)CSc1nnc(-c2ccccc2OC)o1,10.6% (inactive)
17,O=C(CSc1nnc(-c2ccccc2NC(=O)c2ccccc2)o1)OC1CCCCC1,61.5% (inactive)
18,COc1ccc(-c2nnc(SCC(=O)N3CCCCC3)o2)c(OC)c1,3.89% (inactive)
19,O=C(Nc1ccccc1-c1nnc(SCc2ccccc2)o1)c1ccccc1,8.97% (inactive)
20,COC(=O)CSc1nnc(-c2ccccc2OC)o1,1.84% (inactive)
21,CCOC(=O)N1CCN(C(=O)CSc2nnc(-c3cc(OC)ccc3OC)o2)CC1,17.1% (inactive)
22,C#CCNC(=O)C1=C[C@@H](C)[C@H](CCCO)[C@@H](OCC)O1,-2.73% (inactive)
23,O=C(CCn1[nH]c(=O)c2ccccc2c1=O)NCCO,-2.07% (inactive)
24,COc1cccc(-c2nc(-c3ccc(NC(=O)c4ccncc4)cc3)no2)c1,7.98% (inactive)

row,SMILES,inhibition
1,CC1(C)OC(=O)C(=NNc2ccc(Br)cc2)C(=O)O1,76.6% (inactive)
2,O=C1c2ccccc2C(=O)N1CCCCN(C(=O)c1ccc([N+](=O)[O-])cc1)c1ccc(Cl)cc1,-7.62% (inactive)
3,O=C1c2ccccc2C(=O)N1CCCCN(C(=O)c1cccc([N+](=O)[O-])c1)c1ccc(Cl)cc1,-4.65% (inactive)
4,CCOC(=O)C1(CCOc2ccccc2)CCN(Cc2ccc3c(c2)OCCO3)CC1,-3.31% (inactive)
5,O=c1[nH]c(=O)n(CCOc2ccc(Cl)cc2)cc1Br,-3.97% (inactive)
6,COCCNC(=S)N1CCC(c2nc(-c3ccc(F)cc3)no2)CC1,-1.41% (inactive)
7,CC1=Nc2ccccc2/C1=C/c1sc(=O)n(CC(=O)N2CCCC2)c1O,-8.48% (inactive)
8,CC1=Nc2ccccc2/C1=C/c1sc(=S)n(-c2cccc(C(=O)O)c2)c1O,4.52% (inactive)
9,CC(C)CN(CCC(=O)O)CC(C)C,-0.69% (inactive)
10,CCOC(=O)c1cnc(-n2nc(C)cc2C)nc1NCCO,4.03% (inactive)
11,CCOC(=O)c1cnc(-n2nc(C)cc2C)nc1Oc1ccccc1F,-2.19% (inactive)
12,CCOC(=O)c1cnc(-n2nc(C)cc2C)nc1N1CC(C)OC(C)C1 (centres undefined),-1.14% (inactive)
13,CCOC(=O)c1cnc(-n2nc(C)cc2C)nc1Nc1ccccc1OC,25.4% (inactive)
14,CCOC(=O)c1cnc(-n2cc(C)cn2)nc1NCc1ccc2c(c1)OCO2,59.5% (inactive)
15,CCOC(=O)c1ccc(NCc2ccc3c(c2)OCO3)cc1,7.94% (inactive)
16,O=C(Cn1c(=O)n(-c2ccccc2)c(=O)c2oc3ccccc3c21)Nc1ccccc1,-0.16% (inactive)
17,O=C1CC(=O)CC(c2ccccc2Cl)C1,-8.51% (inactive)
18,CCO[C@H]1OC(C(=O)O)=C[C@@H](C(C)(C)C)[C@@H]1CCCO,-7.81% (inactive)
19,NS(=O)(=O)c1ccc(C(=O)Nc2ccc(-c3nc4cccnc4s3)cc2)cc1,9.76% (inactive)
20,Cc1cc(C)c2c3c(cn2n1)c(=O)n(C)c(=O)n3C,4.42% (inactive)
21,O=C(CCCSc1nc2ccccc2[nH]1)NCc1ccccc1Cl,-0.81% (inactive)
22,Cc1cc2nc(CCl)cc(=O)n2[nH]1,2.54% (inactive)
23,COCCn1cnc2c1c(=O)n(CC(=O)OCC#N)c(=O)n2Cc1ccccc1,1.32% (inactive)
24,O=C(c1ccccc1)N1CCN(c2ccc([N+](=O)[O-])c(NCC3CCCO3)c2)CC1 (centres undefined),3.59% (inactive)

row,SMILES,inhibition
1,O=C(COc1ccccc1)NC1CCCc2ccccc21 (centres undefined),-1.62% (inactive)
2,O=C(O)CSCC(=O)NC1CCCc2ccccc21 (centres undefined),0.52% (inactive)
3,Cc1cc(/C=C2/NC(=O)N(Cc3ccccc3F)C2=O)c(C)n1C(C)C,7.35% (inactive)
4,Cc1nn(C(=O)c2cccc([N+](=O)[O-])c2)c(C)c1Sc1ccccc1,0.41% (inactive)
5,Cc1ccc(OCc2nnc(SCC(=O)c3cccc([N+](=O)[O-])c3)n2C)cc1,3.44% (inactive)
6,COc1ccc(NC(=O)C2CCC(N3C(=O)C4C5C=CC(C5)C4C3=O)CC2)cc1 (centres undefined),-14.2% (inactive)
7,COc1cc(NC(=O)COc2ccc(-n3ccnc3)cc2)cc(OC)c1,54.1% (inactive)
8,O=C(O)COCC(=O)Nc1ccc2c(c1)CCC2,-2.88% (inactive)
9,O=C(COc1cc(Cl)ccc1Cl)Nc1ccc2c(c1)CCC2,3.53% (inactive)
10,O=C(COc1ccc(Cl)cc1)NCc1ccncc1,0.93% (inactive)
11,O=C(COc1ccc(-n2ccnc2)cc1)Nc1cccc(Cl)c1,3.18% (inactive)
12,O=C(COc1ccc2c(c1)CCC2)NCc1ccc(Cl)cc1,13.4% (inactive)
13,O=C(COc1ccc2ccccc2c1)Nc1ccc(Cc2ccncc2)cc1,11.6% (inactive)
14,CC(=O)c1ccc(NC(=O)COc2ccc3c(c2)OCO3)cc1,14% (inactive)
15,Cc1ccc(/C=N/n2c(C)n[nH]c2=S)o1,-0.73% (inactive)
16,Cn1c(SCc2nc3ccccc3[nH]2)nnc1-c1cccnc1,-8.31% (inactive)
17,Brc1ccccc1-n1nnc(-c2ccnc3ccccc23)n1,-5.72% (inactive)
18,COC(=O)COc1cccc(NC(=O)c2ccccc2)c1,10.8% (inactive)
19,O=C(COc1ccc2c(c1)CCC2)NCc1cccc(Cl)c1,13.9% (inactive)
20,O=C(COc1cccc(Cl)c1Cl)Nc1ccc2c(c1)CCC2,-7.06% (inactive)
21,COc1ccc(OCC(=O)Nc2cccc(OC)c2)cc1,0.47% (inactive)
22,O=C(COC(=O)c1cncc(Br)c1)Nc1ccc2c(c1)OCO2,2.32% (inactive)
